Results published in PubChem BioAssay (EPA / NIEHS).
“And” between values parts separate entries of the source, which are not always exact repeats. Equal entries are not always repeated. Inconclusive results are not listed. The source made the active and inactive calls. Rule for the calls: active = hit-call score of the fitted dose curve at least 0.9, where 1 is the maximum; inconclusive = response in the unintended direction; inactive = score below 0.9.

Biological target: human Androgen Receptor (AR), AR (gene 367) (UniProt P10275)
Sequence (P10275 whole entry, looked up): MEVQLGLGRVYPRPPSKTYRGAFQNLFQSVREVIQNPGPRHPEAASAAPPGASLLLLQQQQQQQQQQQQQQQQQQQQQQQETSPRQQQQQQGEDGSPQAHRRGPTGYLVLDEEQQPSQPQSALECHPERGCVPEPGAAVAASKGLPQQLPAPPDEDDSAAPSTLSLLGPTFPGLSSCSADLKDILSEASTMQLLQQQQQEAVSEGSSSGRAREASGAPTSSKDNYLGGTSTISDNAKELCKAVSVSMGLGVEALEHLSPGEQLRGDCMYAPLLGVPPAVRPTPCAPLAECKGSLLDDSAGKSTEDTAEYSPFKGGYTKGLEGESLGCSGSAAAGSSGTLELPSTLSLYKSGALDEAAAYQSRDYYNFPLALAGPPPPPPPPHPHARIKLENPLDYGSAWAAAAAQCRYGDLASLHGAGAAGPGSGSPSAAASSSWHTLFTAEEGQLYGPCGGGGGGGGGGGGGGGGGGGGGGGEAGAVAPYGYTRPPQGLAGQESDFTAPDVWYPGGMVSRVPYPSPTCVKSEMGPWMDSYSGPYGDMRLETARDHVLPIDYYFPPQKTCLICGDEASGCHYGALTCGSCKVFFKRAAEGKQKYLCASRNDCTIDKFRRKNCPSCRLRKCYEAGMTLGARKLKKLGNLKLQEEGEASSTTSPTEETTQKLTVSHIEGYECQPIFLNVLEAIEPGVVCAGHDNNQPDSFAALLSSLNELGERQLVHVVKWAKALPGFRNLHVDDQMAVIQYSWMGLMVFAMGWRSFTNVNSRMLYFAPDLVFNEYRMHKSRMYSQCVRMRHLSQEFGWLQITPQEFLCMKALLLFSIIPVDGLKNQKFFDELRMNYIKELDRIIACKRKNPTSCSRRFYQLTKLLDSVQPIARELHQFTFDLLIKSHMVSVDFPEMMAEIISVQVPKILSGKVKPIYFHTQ
Assay: NVS_NR_hAR: NovaScreen (NVS) Nuclear Receptor Binding Assay for human Androgen Receptor (AR) (AID 2283332)
Method in brief: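 Actives from a duplicate 25 uM single-point screen went on to concentration series. Read-out after 20 h was scintillation counting of displaced radioligand in LnCAP extract, with DMSO as baseline.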

| SMILES | AC50 | outcome |
| --- | --- | --- |
| O=C1C=CC(=O)c2ccccc21 | 33.9 µM (active) |  |
| Cc1cc(C(C)(C)c2ccc(O)c(C)c2)ccc1O | 2.93 µM (active) |  |
| OC(Cc1ccccc1Cl)(Cn1[nH]cnc1=S)C1(Cl)CC1 (stereo not drawn) |  | inactive |
| [Cl][Sn]([c]1ccccc1)([c]1ccccc1)[c]1ccccc1 | 0.746 µM (active) |  |
| Nc1c(Oc2ccccc2)cc(O)c2c1C(=O)c1ccccc1C2=O |  | inactive |

Biological target: rat Peripheral-type Benzodiazepine Receptor (PBR), Tspo (gene 24230) (UniProt P16257)
Sequence (P16257 whole entry, looked up): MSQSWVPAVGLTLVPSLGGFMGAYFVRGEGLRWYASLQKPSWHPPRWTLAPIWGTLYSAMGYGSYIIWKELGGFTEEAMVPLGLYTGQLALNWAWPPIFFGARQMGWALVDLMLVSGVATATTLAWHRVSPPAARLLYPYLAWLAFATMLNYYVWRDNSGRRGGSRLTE
Assay: NVS_MP_rPBR: NovaScreen (NVS) Membrane Protein Assay for rat Peripheral-type Benzodiazepine Receptor (PBR) (AID 2283335)
Method in brief: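 Competitive displacement of specific radioligand from rat kidney membrane PBR, read by filtration and scintillation after 1 h. Compounds first tested at 25 uM in duplicate, then in concentration series; signal loss relative to DMSO.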

| SMILES | AC50 | outcome |
| --- | --- | --- |
| Cc1cccc(OP(=O)(Oc2cccc(C)c2)Oc2cccc(C)c2)c1 | 1.26 µM (active) |  |
| CC(C)N(C(=O)CCl)c1ccccc1 | 3.16 µM (active) and 407 nM (active) |  |
| Cc1ccccc1OP(=O)(Oc1ccccc1)Oc1ccccc1 | 0.284 µM (active) |  |
| CC(C)(COCC1CO1)COCC1CO1 (stereo not drawn) |  | inactive |
| Cc1cc(C(C)(C)c2ccc(O)c(C)c2)ccc1O |  | inactive |
| CC1(C)[C@H](C(=O)O[C@H](C#N)c2cccc(Oc3ccccc3)c2)[C@@H]1/C=C(\Cl)C(F)(F)F |  | inactive |
| CCOP(=S)(OCC)OP(=S)(OCC)OCC | 17.8 µM (active) |  |
| Cc1ccc(OP(=O)(Oc2ccc(C)cc2C)Oc2ccc(C)cc2C)c(C)c1 | 1.06 µM (active) |  |
| CCOP(=O)(OCC)OC(=CCl)c1ccc(Cl)cc1Cl | 1.65 µM (active) |  |
| CCCCOP(=O)(CCCC)OCCCC | 1.62 µM (active) |  |
| CCOC(=O)CCN(SN(C)C(=O)Oc1cccc2c1OC(C)(C)C2)C(C)C | 4.91 µM (active) |  |
| CCOP(=S)(OCC)SCS(=O)(=O)C(C)(C)C | 2.02 µM (active) |  |
| Cc1ccccc1OP(=O)(Oc1ccccc1C)Oc1ccccc1C | 17.1 µM (active) |  |
| CCOP(=S)(OCC)O/N=C(\C#N)c1ccccc1 | 16.2 µM (active) |  |
| CCOC(=O)C(SP(=S)(OC)OC)c1ccccc1 (stereo not drawn) | 7.41 µM (active) |  |

Biological target: bovine Estrogen Receptor (ER), ESR1 (gene 407238) (UniProt P49884)
Sequence (P49884 whole entry, looked up): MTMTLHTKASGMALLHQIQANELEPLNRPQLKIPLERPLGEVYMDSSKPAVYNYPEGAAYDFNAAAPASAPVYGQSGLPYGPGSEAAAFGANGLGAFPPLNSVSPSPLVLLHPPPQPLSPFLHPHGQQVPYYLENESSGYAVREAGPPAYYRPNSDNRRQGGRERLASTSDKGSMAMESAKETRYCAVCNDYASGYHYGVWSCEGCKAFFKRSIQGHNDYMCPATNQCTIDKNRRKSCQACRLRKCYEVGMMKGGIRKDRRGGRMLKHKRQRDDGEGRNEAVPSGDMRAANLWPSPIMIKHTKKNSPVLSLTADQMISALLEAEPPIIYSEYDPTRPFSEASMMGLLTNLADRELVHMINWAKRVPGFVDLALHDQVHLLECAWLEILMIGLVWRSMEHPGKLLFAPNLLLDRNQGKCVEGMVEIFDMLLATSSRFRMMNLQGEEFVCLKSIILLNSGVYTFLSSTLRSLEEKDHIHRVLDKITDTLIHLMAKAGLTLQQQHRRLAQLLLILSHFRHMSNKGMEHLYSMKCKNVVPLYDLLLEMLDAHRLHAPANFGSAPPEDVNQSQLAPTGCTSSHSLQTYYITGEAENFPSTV
Assay: NVS_NR_bER: NovaScreen (NVS) Nuclear Receptor Binding Assay for bovine Estrogen Receptor (ER) (AID 2283345);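 note: actives lower the bound radioligand count which means they displace the ER ligand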
Method in brief: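 Cell-free radioligand binding with receptor from bovine uterine membranes, read by scintillation counting 18 h after dosing. Loss of specific binding was scored against DMSO; primary screen at 25 uM in duplicate, actives then run as concentration series.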

| SMILES | outcome |
| --- | --- |
| CC(O)(CS(=O)(=O)c1ccc(F)cc1)C(=O)Nc1ccc(C#N)c(C(F)(F)F)c1 (stereo not drawn) | inactive |
| O=C(CCl)Nc1ccccc1 | inactive |
| CCOCn1c(-c2ccc(Cl)cc2)c(C#N)c(Br)c1C(F)(F)F | inactive |
| CCOP(=O)(OCC)OC(=CCl)c1ccc(Cl)cc1Cl | inactive |
| O=[N+]([O-])c1ccc(Cl)c([N+](=O)[O-])c1 | inactive |

Biological target: chimpanzee Androgen Receptor (AR), AR (gene 747460) (UniProt O97775)
Sequence (O97775 whole entry, looked up): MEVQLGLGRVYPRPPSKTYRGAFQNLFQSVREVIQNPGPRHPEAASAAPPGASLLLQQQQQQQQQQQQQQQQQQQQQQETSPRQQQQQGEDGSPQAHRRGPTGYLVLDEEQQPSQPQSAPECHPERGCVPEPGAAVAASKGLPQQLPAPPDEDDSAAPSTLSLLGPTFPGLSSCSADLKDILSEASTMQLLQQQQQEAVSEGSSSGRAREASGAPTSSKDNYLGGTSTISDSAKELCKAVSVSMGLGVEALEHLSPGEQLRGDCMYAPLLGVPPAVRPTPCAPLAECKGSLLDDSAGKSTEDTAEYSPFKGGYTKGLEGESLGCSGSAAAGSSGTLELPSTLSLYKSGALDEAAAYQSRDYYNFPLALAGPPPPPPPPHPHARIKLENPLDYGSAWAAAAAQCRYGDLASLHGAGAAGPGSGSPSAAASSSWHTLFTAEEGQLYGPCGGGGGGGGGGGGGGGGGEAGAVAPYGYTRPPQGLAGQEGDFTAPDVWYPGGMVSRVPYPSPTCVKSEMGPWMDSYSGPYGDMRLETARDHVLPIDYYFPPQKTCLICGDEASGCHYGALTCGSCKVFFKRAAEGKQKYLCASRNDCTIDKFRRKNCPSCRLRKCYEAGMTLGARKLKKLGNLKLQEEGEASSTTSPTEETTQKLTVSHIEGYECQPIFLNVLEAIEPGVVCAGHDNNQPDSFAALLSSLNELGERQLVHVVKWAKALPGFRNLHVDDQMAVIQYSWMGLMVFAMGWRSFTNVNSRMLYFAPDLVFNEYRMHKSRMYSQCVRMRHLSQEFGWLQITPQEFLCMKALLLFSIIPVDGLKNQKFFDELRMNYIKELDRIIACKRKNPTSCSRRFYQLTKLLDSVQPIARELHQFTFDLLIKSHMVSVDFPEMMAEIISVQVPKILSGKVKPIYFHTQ
Assay: NVS_NR_cAR: NovaScreen (NVS) Nuclear Receptor Binding Assay for chimpanzee Androgen Receptor (AR) (AID 2283346);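 note: radioligand displacement from AR measured by scintillation counting in a cell-free assay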
Method in brief: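 Cell-free radioligand displacement using receptor protein extracted from Sf9/Sf21 cells; bound radioligand measured by scintillation counting 72 hours after chemical dosing. Loss of signal versus DMSO baseline indicates binding; primary screen single-concentration in duplicate at 25 uM, actives followed in concentration series.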

| SMILES | AC50 | outcome |
| --- | --- | --- |
| O=S1(=O)OC(c2cc(Br)c(O)c(Br)c2)(c2cc(Br)c(O)c(Br)c2)c2ccccc21 | 18.1 µM (active) |  |
| O=C(CCl)Nc1ccccc1 |  | inactive |
| Cc1cc(C(C)(C)c2ccc(O)c(C)c2)ccc1O |  | inactive |
| OC(Cc1ccccc1Cl)(Cn1[nH]cnc1=S)C1(Cl)CC1 (stereo not drawn) |  | inactive |
| [Cl][Sn]([c]1ccccc1)([c]1ccccc1)[c]1ccccc1 |  | inactive |
| O=[N+]([O-])c1ccc(Cl)c([N+](=O)[O-])c1 | 11.9 µM (active) |  |
| CCC[CH2][Sn]([Cl])([Cl])[CH2]CCC | 19.6 µM (active) |  |
| Nc1c(Oc2ccccc2)cc(O)c2c1C(=O)c1ccccc1C2=O |  | inactive |
